# Measured values as given in the supplement of paper PMC3545927.
# The list shows a part of the results. The true hit rate is not given.
# Target: furin, P09958
# Assay: furin cleavage Z-score vs untreated control; higher = more cleavage, active = 3.5 or more, inactive = 1 or less, 8 variable residues between constant flanks
# Method in brief: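 The cleavage Z-score is the log read count relative to furin-free reactions, lowess-adjusted and scaled by median absolute deviation. Counts came from sequencing DNA released from bead-bound 8-mer peptide–cDNA fusions after digestion with purified furin for 7.5, 15 or 30 min.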
# 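Further: purified furin at 1:10 enzyme:substrate in 50 mM HEPES pH 7.5.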
# furin, P09958, sequence (P09958 whole entry): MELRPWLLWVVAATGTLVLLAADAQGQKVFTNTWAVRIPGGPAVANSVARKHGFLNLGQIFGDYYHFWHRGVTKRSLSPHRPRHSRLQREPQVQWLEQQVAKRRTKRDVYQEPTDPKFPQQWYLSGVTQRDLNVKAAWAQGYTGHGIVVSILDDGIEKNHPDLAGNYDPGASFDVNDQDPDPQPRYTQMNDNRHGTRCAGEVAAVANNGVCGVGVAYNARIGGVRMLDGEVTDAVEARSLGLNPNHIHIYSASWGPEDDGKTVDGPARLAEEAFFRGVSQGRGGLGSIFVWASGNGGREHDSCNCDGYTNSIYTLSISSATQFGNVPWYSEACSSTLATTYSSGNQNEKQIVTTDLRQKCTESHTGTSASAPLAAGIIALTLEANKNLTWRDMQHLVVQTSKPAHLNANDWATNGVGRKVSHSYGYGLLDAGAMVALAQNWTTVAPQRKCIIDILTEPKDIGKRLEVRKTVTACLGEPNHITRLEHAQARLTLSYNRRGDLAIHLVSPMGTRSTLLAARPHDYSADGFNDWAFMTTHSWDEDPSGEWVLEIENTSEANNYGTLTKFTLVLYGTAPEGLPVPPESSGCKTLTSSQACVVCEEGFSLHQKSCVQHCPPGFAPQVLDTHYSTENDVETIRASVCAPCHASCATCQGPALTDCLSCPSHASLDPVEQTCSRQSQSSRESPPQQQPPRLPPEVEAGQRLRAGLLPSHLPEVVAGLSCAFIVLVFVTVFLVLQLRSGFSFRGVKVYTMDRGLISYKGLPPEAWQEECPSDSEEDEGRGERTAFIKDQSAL
Sequence,furin cleavage Z-score (7.5 min),furin cleavage Z-score (15 min),furin cleavage Z-score (30 min)
CAAQKRSVGSAGNASASA [FS-2626],0.58 (inactive),0.683 (inactive),-0.853 (inactive)
CARPARSGGPAGNASASA [FS-2735],-0.759 (inactive),-1.01 (inactive),-0.741 (inactive)
CARPARSVGSAGNASASA [FS-2736],6.91 (active),7.69 (active),6.7 (active)
CARPARSVSKAGNASASA [FS-2498],4.36 (active),6.03 (active),6.77 (active)
CARPARLVPAAGNASASA [FS-2398],-0.162 (inactive),-1.02 (inactive),-0.581 (inactive)
CAEMKRKKRVAGNASASA [FS-1521],6.73 (active),7.44 (active),8.54 (active)
CATHSRKKRQAGNASASA [FS-201],8.08 (active),7.91 (active),8.14 (active)
CAWNKRKKRQAGNASASA [FS-968],13.9 (active),14.4 (active),10.5 (active)
CAKKHKKKRVAGNASASA [FS-1538],-1.41 (inactive),-0.885 (inactive),0.391 (inactive)
CASTPCSDHLAGNASASA [HC2531],0.0703 (inactive),0.929 (inactive),-0.421 (inactive)
CAKPARYRRGAGNASASA [FS-813],12.3 (active),12.4 (active),9.69 (active)
CARPARDEGGAGNASASA [FS-2050],-0.0204 (inactive),-1.47 (inactive),-0.304 (inactive)
CARPARYRRGAGNASASA [FS-861],11.5 (active),11.1 (active),8.69 (active)
CAERGFFYTPAGNASASA [EK9],-0.00549 (inactive),-1.03 (inactive),-0.153 (inactive)
CAVVCCSMSFAGNASASA [HC2087],-0.658 (inactive),0.464 (inactive),-0.984 (inactive)
CAEKVTSTWVAGNASASA [HC2174],-0.438 (inactive),1.1,-0.0879 (inactive)
CAEGQRKRRNAGNASASA [FS-19],11.4 (active),10.7 (active),8.22 (active)
CACCRRKRRNAGNASASA [FS-1188],10.9 (active),10.1 (active),9.12 (active)
CAGCTTPCSGAGNASASA [HC1956],-0.873 (inactive),-0.658 (inactive),-0.0577 (inactive)
CAGGAARALAAGNASASA [HC233],0.841 (inactive),-0.114 (inactive),-0.813 (inactive)
CAWTPCSGSWAGNASASA [HC1828],-0.899 (inactive),-0.739 (inactive),-0.599 (inactive)
CAEVVTSEWVAGNASASA [HC2212],0.969 (inactive),-0.725 (inactive),-0.598 (inactive)

Sequence,furin cleavage Z-score (7.5 min),furin cleavage Z-score (15 min),furin cleavage Z-score (30 min)
CATTPCSISWAGNASASA [HC1884],1.02,2.64,0.615 (inactive)
CARSIRSTGSAGNASASA [FS-1971],8.51 (active),7.83 (active),8.71 (active)
CARSIRSVAIAGNASASA [FS-3081],-0.459 (inactive),0.367 (inactive),2.74
CARSDRSVPSAGNASASA [FS-2236],-0.464 (inactive),-1.02 (inactive),-0.799 (inactive)
CARSIRSSQNAGNASASA [FS-2806],3.82 (active),4.88 (active),5.06 (active)
CAGEVPSTEDAGNASASA [HC1096],-0.773 (inactive),-0.136 (inactive),0.506 (inactive)
CAPTPCSAHLAGNASASA [HC2479],-0.112 (inactive),0.764 (inactive),1.86
CAFAPTLWARAGNASASA [HC1578],0.686 (inactive),-1.55 (inactive),0.247 (inactive)
CAAKSRPKRRAGNASASA [FS-641],10.7 (active),12 (active),8.13 (active)
CAHSKRRVRDAGNASASA [FS-663],13.2 (active),12.9 (active),9.58 (active)
CAAKSKFGYGAGNASASA [HC1419],0.282 (inactive),0.423 (inactive),0.234 (inactive)
CAMSKRDVLDAGNASASA [FS-2873],-0.828 (inactive),-0.533 (inactive),-0.677 (inactive)
CAKIARPKKRAGNASASA [FS-40],0.288 (inactive),-0.123 (inactive),-0.964 (inactive)
CAHSSRPVRDAGNASASA [FS-1594],6.49 (active),7.91 (active),7.38 (active)
CAADVIPVRRAGNASASA [HC729],-0.626 (inactive),1.64,0.64 (inactive)
CAAKSRPVRGAGNASASA [FS-523],6.42 (active),5.25 (active),5.42 (active)
CAHSKRKISWAGNASASA [FS-2865],1.39,0.543 (inactive),1.88
CAGCTWMNSTAGNASASA [HC436],0.97 (inactive),0.0364 (inactive),1.16
CAAAGQLDLSAGNASASA [HC1641],-0.412 (inactive),0.71 (inactive),-1.04 (inactive)
CAEVNTSTWVAGNASASA [HC2201],0.639 (inactive),0.541 (inactive),1.06
CAVVCKSMSYAGNASASA [HC91],-0.0467 (inactive),0.255 (inactive),0.551 (inactive)
CATWPCSGSWAGNASASA [HC1848],-0.614 (inactive),-1.25 (inactive),-0.879 (inactive)
